Shown are actives, neighbours in structure and some others; about 3.9% of the full set was active somewhere.
Vc quorum ag = inducers of Vibrio cholerae quorum light production without autoinducers, primary screen, BH1578 luxS cqsA deficient, single point; 0.16% of 350,000 active; V. cholerae BH1578 lux reporter, luminescence, 6 h; activation, % at 18.7 µM; AID 588436, 2011; in the data active means activation mostly above about 9.7%, no sharp cut-off
GDH-TPI inh = GDH-TPI coupling enzyme inhibitors, primary screen, artefact control for M. tuberculosis FBA inhibitor project, biochemical, absorbance, full deck; GDH-TPI coupled enzyme counterscreen, NADH absorbance; inhibition, % at 4.8 µM; 1.2% of 360,000 active; in the data active means inhibition above about 30%;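 further: 0% = DMSO wells and 100% = wells lacking the enzyme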
FBA Mtb inh = Mtb FBA enzyme inhibitors, primary screen, biochemical, fluorescence, strain H37Rv. Fructose-bisphosphate aldolase (Mycobacterium tuberculosis (strain ATCC 25618 / H37Rv)), …. purified M. tuberculosis FBA, fluorescence read-out. inhibition, % at 1 µM. 2.3% of 360,000 active. AID 588726, 2011; in the data active means inhibition above about 27%;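 further: 0% = vehicle and 100% = reference inhibitor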
3CLpro inhibitor = SARS-CoV 3CLpro protease inhibitors, primary screen, biochemical, quenched FRET | Replicase polyprotein 1ab (Severe acute respiratory syndrome coronavirus), P0C6X7 | recombinant SARS-CoV 3CLpro, quenched FRET peptide cleavage | inhibition, % at 6 µM | 0.14% of 290,000 active; in the data active means inhibition above about 12%
PrPC surface inh = inhibitors of human cell surface prion protein PrPC, primary screen, cell-based, TR-FRET; Major prion protein (Homo sapiens), P04156; inhibition, % at 13.8 µM; 0.43% of 370,000 active; TR-FRET read-out; in the data active means inhibition above about 24%; further: 0% = median of the test wells and 100% = reference compound wells
PrPC confirm = confirmation of inhibitors of cell surface human prion protein, confirmation, cell-based, TR-FRET | shares compounds with PrPC surface inh | cell surface PrPC level | inhibition, % at 13.8 µM | 65% of 1,500 active; in the data active means inhibition above about 25%
LD9 tox = cytotoxicity in LD9 cells, cytotoxicity control for cell surface PrPc inhibitor project, cell-based, luminescence, high throughput. shares compounds with PrPC surface inh. luminescence viability. inhibition, % at 13.8 µM. 29% of 1,500 active; in the data active means inhibition above about 9.5%
Numbers without * were called inactive; i = inactive; . = not tested or not shown; + = active, no number.

SMILES | Vc quorum ag | GDH-TPI inh | FBA Mtb inh | 3CLpro inhibitor | PrPC surface inh | PrPC confirm | LD9 tox
CC(=O)N1CCN=C1SCc1cccc(C)c1 | -1.0 | 8.6 | -0.7 | 3.1 | -5.6 | . | .
C#CCn1c(=NC(=O)c2ccc(Br)s2)sc2cccc(OC)c21 | -1.6 | 22.1 | 7.9 | -3.3 | 29.8* | 81.3* | 2.5
COCCCNC(=O)CSc1nnc(-c2ccncc2)n1-c1ccc(OC)cc1 | . | . | . | . | 3.1 | . | .
Cc1cc(Nc2c(C)n(C)n(-c3ccccc3)c2=O)c2ccccc2n1 | i | 15.8 | 2.2 | 4.9 | -6.4 | . | .
Cc1cccc(Nc2nc(NCc3ccco3)c3ccccc3n2)c1 | -0.3 | 5.8 | 6.4 | 1.7 | 29.7* | 31.4* | 29.3*
O=C(Nc1c(F)cccc1F)C1CCN(C(=O)c2cccs2)CC1 | -0.4 | -4.5 | 3.0 | -6.3 | -9.9 | . | .
CC(=O)Oc1ccc(C(=O)Nc2cccc(C(=O)c3ccc(C)c(C)c3)c2)cc1 | -0.3 | 5.3 | -5.2 | . | 34.5* | 14.2 | 5.8
CCc1cc(=O)oc2cc(OC(C)=O)cc(OC(C)=O)c12 | i | 22.9 | + | 0.7 | 47.4* | 45.9* | -6.3
Cc1c(-c2ccccc2)c(-c2ccc(OCCN(C)C)cc2)n2ccccc12 | -5.6 | 13.8 | 4.9 | . | -13.8 | . | .
O=C(NC1C2CC3CC(C2)CC1C3)c1ccc(Br)o1 (centres undefined) | -0.5 | -7.3 | -1.0 | -0.9 | -7.8 | . | .
O=C(c1cc(Cl)nc2ccccc12)N1CCCCC1 | i | 1.2 | 2.5 | -2.6 | -0.3 | . | .
CCCC(=O)NC(c1ccc(Cl)cc1Cl)c1ccc2cccnc2c1O (centres undefined) | -0.8 | 9.4 | -1.6 | -1.4 | 28.1* | 24.4 | 11.9*
COc1ccc2c(c1)[nH]c1c(=O)n(CCCn3ccnc3)cnc12 | . | -1.9 | 1.5 | -0.4 | -5.7 | . | .
CCOC(=O)C(C)Sc1nc(N2CCOCC2)c2c(c1C#N)CC(C)(C)OC2 (centres undefined) | -0.8 | 1.5 | 2.4 | . | -1.0 | . | .
O=C1C(=O)c2ccccc2-c2ccccc21 | i | 0.5 | -5.3 | 4.4 | 27.0* | 64.8* | 98.7*
C[C@@H]1CC=C[C@H]2[C@H]1C(=O)N(Cc1ccccc1)[C@H]2c1ccc2ccccc2c1Br | i | -0.9 | -0.9 | . | 41.6* | 50.3* | -2.6
CSc1sc(-c2ccnc(SCC(=O)C(C)(C)C)n2)c2c1C(=O)CC(C)(C)C2 | i | 12.2 | -3.2 | 1.8 | 32.2* | 47.8* | -0.6
C[C@H](O)[C@@H]1C(=O)N2CCc3c([nH]c4ccccc34)[C@@H]2C[C@@H]1N(C)Cc1ccc2c(c1)OCO2 | -2.1 | -5.2 | 1.4 | . | -8.7 | . | .
CO[C@H]([C@H](C)/C=C/N(C)C=O)[C@@H](C)C(=O)CC[C@H](C)[C@H](O)[C@H](C)[C@H]1OC(=O)/C=C/C(C)=C/C[C@H](O)C[C@@H]2C=CC[C@@H](C[C@H](OC)[C@@]3(CO3)[C@@H](OC)C[C@@H](OC)[C@@H]1C)O2 | . | . | . | . | 41.3* | 36.8* | 39.0*
Cc1c(NC(=O)CN2C(=O)NC(C)(c3ccccc3)C2=O)c(=O)n(-c2ccccc2)n1C (centres undefined) | -0.1 | 5.9 | -0.7 | -2.0 | -4.4 | . | .
COc1ccc(N2CCN(C(=O)c3cc(=O)c4cc(C)c(C)cc4o3)CC2)cc1 | i | 8.2 | -2.1 | -0.2 | 1.9 | . | .
Cc1cc(C)cc(NC(=O)c2cccn2-c2ncc(C(F)(F)F)cc2Cl)c1 | i | 9.2 | -3.2 | 5.5 | 32.0* | 17.0 | 2.2
C=CC(=O)Nc1ccc(N(C)c2ccnc(Nc3ccc(N4CCN(C)CC4)cc3)n2)cc1 | i | 8.8 | 0.0 | . | -2.0 | . | .
CCc1c(C)c(C#N)c2nc3ccccc3n2c1Cl | . | . | . | 4.3 | . | . | .
CCCC(=O)N1CCN(c2ccc(NC(=O)c3ccc([N+](=O)[O-])o3)cc2)CC1 | -0.9 | 15.2 | 2.0 | 2.0 | 32.9* | 8.5 | 77.5*
SMILES | Vc quorum ag | GDH-TPI inh | FBA Mtb inh | 3CLpro inhibitor | PrPC surface inh | PrPC confirm | LD9 tox
Nc1cc(=O)[nH]c(SCC(=O)N2CCC(Cc3ccccc3)CC2)n1 | 0.7 | 2.2 | 0.4 | . | -0.5 | . | .
Cc1cc2sc(C(=O)O)c(C)c2s1 | i | -4.3 | 2.7 | 4.4 | 30.1* | 41.6* | -6.3
CO[C@H]([C@H](C)/C=C/N(C)C=O)[C@@H](C)C(=O)CC[C@H](C)[C@H](O)[C@H](C)[C@H]1OC(=O)/C=C/C(C)=C/C[C@H](O)C[C@@H]2C=CC[C@@H](C[C@H](OC)[C@@H](C)[C@@H](OC)C[C@@H](OC)[C@@H]1C)O2 | . | . | . | . | 47.8* | 39.0* | 26.4*
CN(Cc1ccccc1)C1(CNC(=O)CCC(F)(F)F)Cc2ccccc2C1 | -0.7 | -5.5 | -1.5 | -4.1 | 25.5* | 14.9 | -0.4
COc1cc(OC)cc(C2=Cc3ccccc3C(CC(=O)c3ccco3)N2c2ccc(-c3ccc(C(N)=O)cc3)cc2)c1 (centres undefined) | . | . | . | . | -23.6 | . | .
Cc1csc(NC(=O)CSc2sc3c(O)cc(=O)[nH]c3c2C#N)n1 | 0.2 | 6.9 | 0.9 | -1.5 | 25.6* | 4.2 | 1.7
COc1cc(CCC(=O)Nc2cccc(C(F)(F)F)c2)cc(OC)c1OC | -0.2 | 10.6 | -1.1 | 1.1 | 10.1 | . | .
COc1cccc(C(=O)Nn2cnnc2)c1OC | 0.3 | 4.2 | -0.4 | -0.4 | 5.3 | . | .
COC(=O)Nc1ccc(S(=O)(=O)N2c3ccccc3CCC2C)cc1 (centres undefined) | -2.8 | -4.9 | -4.7 | 4.1 | 28.3* | 7.8 | 3.6
CCOc1ccc2c(c1)C(C)=CC(C)(C)N2S(=O)(=O)c1ccc(NC(C)=O)cc1 | -0.6 | 11.2 | -2.0 | 3.1 | 24.5* | 11.6 | 16.0*
COc1cc(C(=O)Nc2ccc(NC(=O)c3ccccc3)nc2)cc(OC)c1OC | 1.2 | 0.0 | 1.4 | 5.2 | 8.6 | . | .
COc1ccc(C(=O)N2CCN(CCc3ccccc3)CC2)cc1[N+](=O)[O-] | -0.6 | 5.2 | 0.3 | 0.0 | -8.7 | . | .
CN1C(=S)SC(C)(C)C1/[N+]([O-])=C/c1cccnc1 (centres undefined) | i | -9.8 | -1.7 | 2.7 | 3.3 | . | .
OC(COc1ccc2ccccc2c1Br)Cn1cnc(-c2ccccc2)c1 (centres undefined) | -0.3 | 6.0 | -1.2 | 6.4 | 65.4* | 83.6* | 0.6
Cc1ccc(S(=O)(=O)N2CC3(COC(C)(C)OC3)C[C@H]2CON2C(C)(C)CCCC2(C)C)cc1 | . | . | . | . | 9.3 | . | .
COc1cccc(N2CC(O)=C(c3nc4ccccc4s3)C2=N)c1 | i | 8.8 | 2.6 | 5.1 | 91.7* | 88.1* | 7.8
NC(=O)c1ccc(-c2ccc(Br)cc2)o1 | 20.0 | -11.0 | 18.3 | 2.4 | 52.6* | 63.4* | -8.7
Cc1cc2ccccc2n1CCNC(=O)C1CCCCC1 | 1.0 | 6.7 | 1.5 | 4.5 | 36.2* | 10.9 | -1.8

Screening data from PubChem BioAssay.
